# Source: PMC11006913
# Where a chain is given by its changes, count along the chain named.
# Assays:
# Experiment in all cases: PBM; 200 nM protein, PBS
# Settings in all cases: dsDNA, one strand shown
# ALX4 [1] = target: ALX4 (Homo sapiens, UniProt Q9H161 200-286)
# PAX4 [2] = target: T1, PAX4 (Homo sapiens, UniProt O43316 9-242, R200K)
# T1 sequence: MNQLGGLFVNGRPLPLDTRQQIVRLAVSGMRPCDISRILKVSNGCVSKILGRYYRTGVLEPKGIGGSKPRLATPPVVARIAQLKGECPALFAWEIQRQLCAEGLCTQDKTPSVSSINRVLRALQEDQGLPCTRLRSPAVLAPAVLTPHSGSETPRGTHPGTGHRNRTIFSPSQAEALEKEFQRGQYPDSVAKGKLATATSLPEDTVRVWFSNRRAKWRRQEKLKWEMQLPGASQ
# PAX4 [3] = target: T2, PAX4 (Homo sapiens, UniProt O43316 9-242)
# T2 sequence: T1 sequence with K192R
# ALX4 [4] = target: ALX4 (Homo sapiens, UniProt Q9H161 200-286, Q225E)
# Sequence of ALX4 (Homo sapiens, UniProt Q9H161 200-286, Q225E) (Q9H161 200-286 Q225E): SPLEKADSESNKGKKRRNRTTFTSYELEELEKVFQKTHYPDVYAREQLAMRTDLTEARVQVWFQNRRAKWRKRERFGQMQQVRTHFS
# NKX2-6 [5] = target: T3, NKX2-6 (Homo sapiens, UniProt A6NCS4 118-204)
# T3 sequence: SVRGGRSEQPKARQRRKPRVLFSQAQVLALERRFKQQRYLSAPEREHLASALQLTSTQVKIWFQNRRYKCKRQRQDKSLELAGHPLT
# PAX4 [6] = target: T4, PAX4 (Homo sapiens, UniProt O43316 9-242, R200Q)
# T4 sequence: T1 sequence with K192Q
# PAX4 [7] = target: T5, PAX4 (Homo sapiens, UniProt O43316 9-242, F177V)
# T5 sequence: T1 sequence with F169V, K192R
# PAX4 [8] = target: T6, PAX4 (Homo sapiens, UniProt O43316 9-242, F177Y)
# T6 sequence: T1 sequence with F169Y, K192R
# NKX2-6 [9] = target: T7, NKX2-6 (Homo sapiens, UniProt A6NCS4 118-204, F151L)
# T7 sequence: T3 sequence with F34L
# PAX4 [10] = target: T8, PAX4 (Homo sapiens, UniProt O43316 9-242, R227W)
# T8 sequence: T1 sequence with K192R, R219W
# HOXC10 [11] = target: HOXC10 (Homo sapiens, UniProt Q9NYD6 254-340)
# Sequence of HOXC10 (Homo sapiens, UniProt Q9NYD6 254-340) (Q9NYD6 254-340): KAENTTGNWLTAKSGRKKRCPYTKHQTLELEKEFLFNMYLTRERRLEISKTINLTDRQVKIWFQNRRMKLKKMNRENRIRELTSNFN
# HOXC10 [12] = target: HOXC10 (Homo sapiens, UniProt Q9NYD6 254-340, K271E)
# Sequence of HOXC10 (Homo sapiens, UniProt Q9NYD6 254-340, K271E) (Q9NYD6 254-340 K271E): as the sequence (Q9NYD6 254-340) above, with K18E counted along it
# CRX = CRX (Homo sapiens, UniProt O43186 26-111, R41L)
# Sequence of CRX (O43186 26-111 R41L): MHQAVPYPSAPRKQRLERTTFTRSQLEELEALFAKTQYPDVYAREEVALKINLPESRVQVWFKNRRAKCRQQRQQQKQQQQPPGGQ
# NKX3-2 [13] = target: NKX3-2 (Homo sapiens, UniProt P78367 192-278, P234S)
# Sequence of NKX3-2 (Homo sapiens, UniProt P78367 192-278, P234S) (P78367 192-278 P234S): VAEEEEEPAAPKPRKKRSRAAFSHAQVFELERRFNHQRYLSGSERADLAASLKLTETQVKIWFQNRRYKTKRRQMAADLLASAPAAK
# NKX3-2 [14] = target: NKX3-2 (Homo sapiens, UniProt P78367 192-278)
# Sequence of NKX3-2 (Homo sapiens, UniProt P78367 192-278) (P78367 192-278): as the sequence (P78367 192-278 P234S) above, with S43P counted along it
# ALX3 [15] = target: ALX3 (Homo sapiens, UniProt O95076 139-225, N203S)
# Sequence of ALX3 (Homo sapiens, UniProt O95076 139-225, N203S) (O95076 139-225 N203S): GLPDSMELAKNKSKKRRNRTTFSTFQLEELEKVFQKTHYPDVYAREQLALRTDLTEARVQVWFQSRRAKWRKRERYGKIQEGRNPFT
# PRRX1 [16] = target: PRRX1 (Homo sapiens, UniProt P54821 80-166, F113S)
# Sequence of PRRX1 (Homo sapiens, UniProt P54821 80-166, F113S) (P54821 80-166 F113S): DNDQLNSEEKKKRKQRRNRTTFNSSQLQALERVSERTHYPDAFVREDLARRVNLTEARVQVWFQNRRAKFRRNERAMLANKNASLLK
# PRRX1 [17] = target: PRRX1 (Homo sapiens, UniProt P54821 80-166)
# Sequence of PRRX1 (Homo sapiens, UniProt P54821 80-166) (P54821 80-166): as the sequence (P54821 80-166 F113S) above, with S34F counted along it
# MSX2 [18] = target: MSX2 (Homo sapiens, UniProt P35548 130-214, R199I)
# Sequence of MSX2 (Homo sapiens, UniProt P35548 130-214, R199I) (P35548 130-214 R199I): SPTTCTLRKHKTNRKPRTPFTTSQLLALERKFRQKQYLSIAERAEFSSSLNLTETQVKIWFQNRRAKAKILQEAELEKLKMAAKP
# MSX2 [19] = target: MSX2 (Homo sapiens, UniProt P35548 130-214)
# Sequence of MSX2 (Homo sapiens, UniProt P35548 130-214) (P35548 130-214): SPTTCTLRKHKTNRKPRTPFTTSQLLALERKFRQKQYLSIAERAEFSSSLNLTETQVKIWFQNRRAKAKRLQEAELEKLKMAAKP
# MSX2 [20] = target: MSX2 (Homo sapiens, UniProt P35548 130-214, F161Y)
# Sequence of MSX2 (Homo sapiens, UniProt P35548 130-214, F161Y) (P35548 130-214 F161Y): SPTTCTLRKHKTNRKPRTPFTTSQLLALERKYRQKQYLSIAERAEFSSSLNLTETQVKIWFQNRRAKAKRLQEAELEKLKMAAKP
# PROP1 [21] = target: PROP1 (Homo sapiens, UniProt O75360 56-141)
# Sequence of PROP1 (Homo sapiens, UniProt O75360 56-141) (O75360 56-141): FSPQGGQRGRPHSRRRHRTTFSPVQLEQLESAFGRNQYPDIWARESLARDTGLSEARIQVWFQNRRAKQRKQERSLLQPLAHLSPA
# PROP1 [22] = target: PROP1 (Homo sapiens, UniProt O75360 56-141, R99H)
# Sequence of PROP1 (Homo sapiens, UniProt O75360 56-141, R99H) (O75360 56-141 R99H): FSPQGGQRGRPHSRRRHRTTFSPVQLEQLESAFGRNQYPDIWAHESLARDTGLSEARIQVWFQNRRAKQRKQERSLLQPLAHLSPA
# PROP1 [23] = target: PROP1 (Homo sapiens, UniProt O75360 56-141, F88S)
# Sequence of PROP1 (Homo sapiens, UniProt O75360 56-141, F88S) (O75360 56-141 F88S): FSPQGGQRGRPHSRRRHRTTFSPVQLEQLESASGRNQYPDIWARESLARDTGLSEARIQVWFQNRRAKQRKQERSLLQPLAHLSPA
# VAX1 [24] = target: VAX1 (Homo sapiens, UniProt Q5SQQ9 86-172)
# Sequence of VAX1 (Homo sapiens, UniProt Q5SQQ9 86-172) (Q5SQQ9 86-172): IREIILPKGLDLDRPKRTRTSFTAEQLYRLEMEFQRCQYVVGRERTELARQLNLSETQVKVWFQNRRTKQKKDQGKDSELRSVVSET
# VAX1 [25] = target: VAX1 (Homo sapiens, UniProt Q5SQQ9 86-172, T142I)
# Sequence of VAX1 (Homo sapiens, UniProt Q5SQQ9 86-172, T142I) (Q5SQQ9 86-172 T142I): as the sequence (Q5SQQ9 86-172) above, with T57I counted along it
# VAX1 [26] = target: VAX1 (Homo sapiens, UniProt Q5SQQ9 86-172, K157R)
# Sequence of VAX1 (Homo sapiens, UniProt Q5SQQ9 86-172, K157R) (Q5SQQ9 86-172 K157R): as the sequence (Q5SQQ9 86-172) above, with K72R counted along it
# HOXB6 = HOXB6 (Homo sapiens, UniProt P17509 132-218, K202E)
# Sequence of HOXB6 (P17509 132-218 K202E): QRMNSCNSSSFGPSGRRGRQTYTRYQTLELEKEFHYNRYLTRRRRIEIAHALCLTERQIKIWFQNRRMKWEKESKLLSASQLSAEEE
# ALX3 [27] = target: ALX3 (Homo sapiens, UniProt O95076 139-225, N203Q)
# Sequence of ALX3 (Homo sapiens, UniProt O95076 139-225, N203Q) (O95076 139-225 N203Q): as the sequence (O95076 139-225 N203S) above, with S65Q counted along it
# ALX1 = ALX1 (Homo sapiens, UniProt Q15699 118-204, L144R)
# Sequence of ALX1 (Q15699 118-204 L144R): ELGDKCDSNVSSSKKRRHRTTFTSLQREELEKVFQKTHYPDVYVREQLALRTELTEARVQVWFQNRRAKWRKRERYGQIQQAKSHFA
# ALX3 [28] = target: ALX3 (Homo sapiens, UniProt O95076 139-225)
# Sequence of ALX3 (Homo sapiens, UniProt O95076 139-225) (O95076 139-225): as the sequence (O95076 139-225 N203S) above, with S65N counted along it
# ALX3 [29] = target: ALX3 (Homo sapiens, UniProt O95076 139-225, L168Q)
# Sequence of ALX3 (Homo sapiens, UniProt O95076 139-225, L168Q) (O95076 139-225 L168Q): as the sequence (O95076 139-225 N203S) above, with L30Q, S65N counted along it
# ALX3 [30] = target: ALX3 (Homo sapiens, UniProt O95076 139-225, L168V)
# Sequence of ALX3 (Homo sapiens, UniProt O95076 139-225, L168V) (O95076 139-225 L168V): as the sequence (O95076 139-225 N203S) above, with L30V, S65N counted along it
# Sequence of ALX4 (Homo sapiens, UniProt Q9H161 200-286) (Q9H161 200-286): as the sequence (Q9H161 200-286 Q225E) above, with E26Q counted along it
sequence,measurement,setting,value
CGAAGGCC,binding signal,ALX4 [1],"8.29 upbm affinity estimate (log intensity, higher = more binding, comparable within an allelic series)"
same,binding signal,PAX4 [2],"9.2 upbm affinity estimate (log intensity, higher = more binding, comparable within an allelic series)"
same,binding signal,PAX4 [3],"9.31 upbm affinity estimate (log intensity, higher = more binding, comparable within an allelic series)"
same,binding signal,ALX4 [4],"8.19 upbm affinity estimate (log intensity, higher = more binding, comparable within an allelic series)"
same,binding signal,NKX2-6 [5],"9.35 upbm affinity estimate (log intensity, higher = more binding, comparable within an allelic series)"
same,binding signal,PAX4 [6],"9.3 upbm affinity estimate (log intensity, higher = more binding, comparable within an allelic series)"
same,binding signal,PAX4 [7],"9.19 upbm affinity estimate (log intensity, higher = more binding, comparable within an allelic series)"
same,binding signal,PAX4 [8],"9.09 upbm affinity estimate (log intensity, higher = more binding, comparable within an allelic series)"
same,binding signal,NKX2-6 [9],"9.28 upbm affinity estimate (log intensity, higher = more binding, comparable within an allelic series)"
same,binding signal,PAX4 [10],"9.29 upbm affinity estimate (log intensity, higher = more binding, comparable within an allelic series)"
TAAGTCGA,binding signal,ALX4 [1],"10 upbm affinity estimate (log intensity, higher = more binding, comparable within an allelic series)"
TATTAAGA,binding signal,HOXC10 [11],"11.2 upbm affinity estimate (log intensity, higher = more binding, comparable within an allelic series)"
same,binding signal,HOXC10 [12],"10.9 upbm affinity estimate (log intensity, higher = more binding, comparable within an allelic series)"
same,binding signal,CRX,"10.6 upbm affinity estimate (log intensity, higher = more binding, comparable within an allelic series)"
AAGTACCG,binding signal,HOXC10 [11],"11 upbm affinity estimate (log intensity, higher = more binding, comparable within an allelic series)"
same,binding signal,NKX3-2 [13],"12.4 upbm affinity estimate (log intensity, higher = more binding, comparable within an allelic series)"
same,binding signal,NKX3-2 [14],"12.5 upbm affinity estimate (log intensity, higher = more binding, comparable within an allelic series)"
ATGTCTTA,binding signal,ALX4 [1],"9.38 upbm affinity estimate (log intensity, higher = more binding, comparable within an allelic series)"
CGGATAAC,binding signal,ALX4 [1],"9.46 upbm affinity estimate (log intensity, higher = more binding, comparable within an allelic series)"
ATATAGTC,binding signal,ALX4 [1],"8.99 upbm affinity estimate (log intensity, higher = more binding, comparable within an allelic series)"
TTAAATAA,binding signal,HOXC10 [11],"11.4 upbm affinity estimate (log intensity, higher = more binding, comparable within an allelic series)"
same,binding signal,HOXC10 [12],"11.1 upbm affinity estimate (log intensity, higher = more binding, comparable within an allelic series)"
same,binding signal,ALX3 [15],"8.72 upbm affinity estimate (log intensity, higher = more binding, comparable within an allelic series)"
GTCGGCGA,binding signal,ALX4 [1],"8.22 upbm affinity estimate (log intensity, higher = more binding, comparable within an allelic series)"
same,binding signal,PRRX1 [16],"9.28 upbm affinity estimate (log intensity, higher = more binding, comparable within an allelic series)"
same,binding signal,ALX4 [4],"8.22 upbm affinity estimate (log intensity, higher = more binding, comparable within an allelic series)"
same,binding signal,PRRX1 [17],"9.44 upbm affinity estimate (log intensity, higher = more binding, comparable within an allelic series)"
AGGGCACC,binding signal,ALX4 [1],"7.93 upbm affinity estimate (log intensity, higher = more binding, comparable within an allelic series)"
same,binding signal,PRRX1 [16],"9.03 upbm affinity estimate (log intensity, higher = more binding, comparable within an allelic series)"
same,binding signal,ALX4 [4],"8.09 upbm affinity estimate (log intensity, higher = more binding, comparable within an allelic series)"
same,binding signal,MSX2 [18],"9.47 upbm affinity estimate (log intensity, higher = more binding, comparable within an allelic series)"
same,binding signal,MSX2 [19],"9.48 upbm affinity estimate (log intensity, higher = more binding, comparable within an allelic series)"
same,binding signal,MSX2 [20],"9.58 upbm affinity estimate (log intensity, higher = more binding, comparable within an allelic series)"
same,binding signal,PRRX1 [17],"9.28 upbm affinity estimate (log intensity, higher = more binding, comparable within an allelic series)"
AATACTTA,binding signal,ALX4 [1],"10.5 upbm affinity estimate (log intensity, higher = more binding, comparable within an allelic series)"
AGTTAGTG,binding signal,ALX4 [1],"10.4 upbm affinity estimate (log intensity, higher = more binding, comparable within an allelic series)"
ACATTACC,binding signal,ALX4 [1],"10.7 upbm affinity estimate (log intensity, higher = more binding, comparable within an allelic series)"
AAGTTTAC,binding signal,ALX4 [1],"9.93 upbm affinity estimate (log intensity, higher = more binding, comparable within an allelic series)"
ATATTTAG,binding signal,ALX4 [1],"10.9 upbm affinity estimate (log intensity, higher = more binding, comparable within an allelic series)"
CTACTTAC,binding signal,ALX4 [1],"9.76 upbm affinity estimate (log intensity, higher = more binding, comparable within an allelic series)"
ATGAATTG,binding signal,ALX4 [1],"11 upbm affinity estimate (log intensity, higher = more binding, comparable within an allelic series)"
CCCGAGAC,binding signal,HOXC10 [11],"9.98 upbm affinity estimate (log intensity, higher = more binding, comparable within an allelic series)"
same,binding signal,HOXC10 [12],"9.98 upbm affinity estimate (log intensity, higher = more binding, comparable within an allelic series)"
CTCGGCCA,binding signal,HOXC10 [11],"10.1 upbm affinity estimate (log intensity, higher = more binding, comparable within an allelic series)"
same,binding signal,HOXC10 [12],"10.1 upbm affinity estimate (log intensity, higher = more binding, comparable within an allelic series)"
same,binding signal,PROP1 [21],"6.9 upbm affinity estimate (log intensity, higher = more binding, comparable within an allelic series)"
same,binding signal,PROP1 [22],"6.67 upbm affinity estimate (log intensity, higher = more binding, comparable within an allelic series)"
same,binding signal,PROP1 [23],"6.71 upbm affinity estimate (log intensity, higher = more binding, comparable within an allelic series)"
AAATTCGA,binding signal,ALX4 [1],"10.7 upbm affinity estimate (log intensity, higher = more binding, comparable within an allelic series)"
CCACTAAC,binding signal,ALX4 [1],"10 upbm affinity estimate (log intensity, higher = more binding, comparable within an allelic series)"
AATCTCCA,binding signal,ALX4 [1],"9.73 upbm affinity estimate (log intensity, higher = more binding, comparable within an allelic series)"
GAAGCTGC,binding signal,HOXC10 [11],"10.1 upbm affinity estimate (log intensity, higher = more binding, comparable within an allelic series)"
same,binding signal,HOXC10 [12],"10 upbm affinity estimate (log intensity, higher = more binding, comparable within an allelic series)"
CGTCCGCC,binding signal,HOXC10 [11],"9.96 upbm affinity estimate (log intensity, higher = more binding, comparable within an allelic series)"
same,binding signal,HOXC10 [12],"10 upbm affinity estimate (log intensity, higher = more binding, comparable within an allelic series)"
same,binding signal,VAX1 [24],"7.19 upbm affinity estimate (log intensity, higher = more binding, comparable within an allelic series)"
same,binding signal,VAX1 [25],"7.31 upbm affinity estimate (log intensity, higher = more binding, comparable within an allelic series)"
same,binding signal,VAX1 [26],"7.05 upbm affinity estimate (log intensity, higher = more binding, comparable within an allelic series)"
ATTAATTC,binding signal,ALX4 [1],"13.6 upbm affinity estimate (log intensity, higher = more binding, comparable within an allelic series)"
same,binding signal,PAX4 [2],"11.9 upbm affinity estimate (log intensity, higher = more binding, comparable within an allelic series)"
same,binding signal,PRRX1 [16],"11.1 upbm affinity estimate (log intensity, higher = more binding, comparable within an allelic series)"
same,binding signal,PAX4 [3],"12.5 upbm affinity estimate (log intensity, higher = more binding, comparable within an allelic series)"
same,binding signal,HOXB6,"9.98 upbm affinity estimate (log intensity, higher = more binding, comparable within an allelic series)"
same,binding signal,ALX4 [4],"12.7 upbm affinity estimate (log intensity, higher = more binding, comparable within an allelic series)"
same,binding signal,ALX3 [27],"8.41 upbm affinity estimate (log intensity, higher = more binding, comparable within an allelic series)"
same,binding signal,PAX4 [6],"12.1 upbm affinity estimate (log intensity, higher = more binding, comparable within an allelic series)"
same,binding signal,ALX1,"11.1 upbm affinity estimate (log intensity, higher = more binding, comparable within an allelic series)"
same,binding signal,PAX4 [7],"10.7 upbm affinity estimate (log intensity, higher = more binding, comparable within an allelic series)"
same,binding signal,ALX3 [28],"12.2 upbm affinity estimate (log intensity, higher = more binding, comparable within an allelic series)"
same,binding signal,PAX4 [8],"11.2 upbm affinity estimate (log intensity, higher = more binding, comparable within an allelic series)"
same,binding signal,ALX3 [29],"10.2 upbm affinity estimate (log intensity, higher = more binding, comparable within an allelic series)"
same,binding signal,ALX3 [30],"9.68 upbm affinity estimate (log intensity, higher = more binding, comparable within an allelic series)"
same,binding signal,PAX4 [10],"11 upbm affinity estimate (log intensity, higher = more binding, comparable within an allelic series)"
same,binding signal,ALX3 [15],"8.51 upbm affinity estimate (log intensity, higher = more binding, comparable within an allelic series)"
TGATGGCA,binding signal,HOXC10 [11],"10.7 upbm affinity estimate (log intensity, higher = more binding, comparable within an allelic series)"
same,binding signal,VAX1 [24],"9.08 upbm affinity estimate (log intensity, higher = more binding, comparable within an allelic series)"
same,binding signal,VAX1 [25],"8.72 upbm affinity estimate (log intensity, higher = more binding, comparable within an allelic series)"
